Shown is part of a subset that was picked to be rich in hits.
Lassa entry inh = blocks Lassa virus binding to or entry into cells; hit rate 1.2% among 300,000; Lassa virus pseudotype entry inhibition, cell reporter; Potency, µM (series often up to 37.9 µM), for inactives: at the highest dose activity change, negative = inhibition, most hits filed as inhibitors; calls by dose curve; tested in HEK293 cells; also: potency is read from the fitted curve at half-maximal effect; % is scaled to controls: 0 for no effect and ±100 for the full control effect; nearly all actives have a fitted effect of over 50% in size
CHX counter = counter-screen hit for Shiga toxin inhibitors, cycloheximide | cell reporter, cycloheximide protein synthesis inhibition counterscreen | max response, % | hit rate 12% among 300,000 | AID 2314; in the data active = max response mostly above about 13%, no sharp cut-off; inactive = mostly below about 14%; also: read at 38.3 µM for the half of the compounds with a filed dose; 0% is about no effect
Shiga inhibitor = inhibitors of Shiga toxin in Vero cells | AID 2315 | inhibition, % at 38.7 µM | hit rate 9.2% among 290,000 | Vero cells, Shiga toxin protein synthesis inhibition reporter; in the data active = inhibition mostly above about 28%, no sharp cut-off; inactive = mostly below about 43%; also: 0% is about no effect
AMA1-RON2 inh = inhibitors of Plasmodium falciparum AMA1-RON2 interaction. AlphaScreen AMA1-biotinylated RON2 peptide binding. Potency, µM (doses to about 58.2 µM), without a hit: at the top dose activity change, negative = inhibition, most hits filed as inhibitors. hit rate 0.2% among 360,000; active = well fitted inhibition curve with a large enough effect; inconclusive = small, poorly fitted or top-dose-only effect; inactive = no such curve, though single readings can be large or run the other way;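 also: potency is read from the fitted curve at half-maximal effect; 0% = vehicle wells and -100% = peptide control; nearly all actives have a fitted effect of over 45% in size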
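AMA1 (3D7) with his tag at 25 nM final met compounds first, then biotinylated RON2 peptide at 25 nM; detection used donor plus acceptor beads, 10 µg/mL apiece, read by AlphaScreen after 30 min at room temperature.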
MARV entry inh = Marburg virus entry inhibition. Marburg virus pseudotyped entry inhibition, cell reporter. Potency, µM (highest dose often 37.8 µM), for the others: at the top dose activity change, negative = inhibition, most hits filed as inhibitors. hit rate 1.8% among 300,000; calls by dose curve; tested in HEK293 cells; also: potency is read from the fitted curve at half-maximal effect; % is scaled to controls: 0 for no effect and ±100 for the full control effect
* marks the source's active call; other numbers are inactive results; [ ] = another dose, or the depositor's remark.

`COc1ccc(-c2noc(C3CC(=O)N(c4ccc(C)c(F)c4)C3)n2)c(OC)c1` (centres undefined) gave Lassa entry inh 1%[46.1 µM].
For COc1ccccc1NC(=O)Cc1nnc(SCC(=O)NC2=NCCS2)n1C the results were Lassa entry inh -10%[46.1 µM], CHX counter 2, Shiga inhibitor 16, AMA1-RON2 inh 13% and MARV entry inh 4%[46.1 µM].
Screening CCN(C(=O)CSc1nc2n[nH]c(C)c2c(=N)n1-c1cccc(OC)c1)c1cccc(C)c1 returned Lassa entry inh -31%[46.1 µM].
For Cc1ccc2[nH]c3c(c2c1)CCc1cn[nH]c1-3 the results were Lassa entry inh inconclusive, CHX counter 25*, Shiga inhibitor 28*, AMA1-RON2 inh 1% and MARV entry inh 2%.
O=C(NC(=S)Nc1ccc(Br)cc1)C1CCC1 was read as Lassa entry inh -27%[46.1 µM], CHX counter 47*, Shiga inhibitor 102*, AMA1-RON2 inh 37% and MARV entry inh 0%[46.1 µM].
Screening COc1ccc(Br)c(C(=O)OCc2cc(=O)oc3cc(C)ccc23)c1 returned Lassa entry inh -1%, CHX counter -5, Shiga inhibitor 18, AMA1-RON2 inh -7% and MARV entry inh inconclusive.
Cc1nc(OCC(C)C)c2sc3nc4c(cc3c2n1)COC(C)(C)C4 was read as Lassa entry inh -7%[46.1 µM], CHX counter 20*, Shiga inhibitor 60*, AMA1-RON2 inh 1% and MARV entry inh 0%[46.1 µM].
Screening Cc1cc(C(=O)CSc2nc3ccccc3o2)c(C)n1CC1CCCO1 (centres undefined) returned Lassa entry inh inconclusive, CHX counter 67*, Shiga inhibitor 78*, AMA1-RON2 inh -6% and MARV entry inh inconclusive.
For Cc1nn(C)c2c1c(C(F)(F)F)cc(=O)n2CC(=O)NCc1ccccc1Cl the results were Lassa entry inh -16%[46.1 µM].
Screening OC[C@H]1O[C@@H](c2nc(-c3ccc4[nH]ccc4c3)no2)[C@H](O)[C@@H](O)[C@H]1O returned AMA1-RON2 inh -5%.
Screening COc1ccc(NC(=O)c2onc(C)c2Cl)cc1 returned CHX counter 40*, Shiga inhibitor 89* and AMA1-RON2 inh 19%.
`CN(C)c1cccc(C(=O)N/N=C/c2ccsc2)c1` gave Lassa entry inh inconclusive, CHX counter 67*, Shiga inhibitor 80*, AMA1-RON2 inh 0% and MARV entry inh inconclusive.
`OC(c1ccc2c(c1)OCO2)c1ncc(-c2cccc(C(F)(F)F)c2)[nH]1` (centres undefined) gave AMA1-RON2 inh 10%.
COc1ccc(NC2c3ccccc3C(=O)N2c2ccccn2)cc1 (centres undefined) was read as CHX counter 20*, Shiga inhibitor 45* and AMA1-RON2 inh -9%.
Screening O=[N+]([O-])c1nn(-c2cccc(Cl)c2)n(O)c1=NCc1cccnc1 returned Lassa entry inh 1%, CHX counter 23*, Shiga inhibitor 13, AMA1-RON2 inh -14% and MARV entry inh inconclusive.
For CC1=NN(c2ccccc2)C(=O)C1N=Nc1ccc(C)cc1 (centres undefined) the results were CHX counter 17 and Shiga inhibitor 25.
CCc1nc2ccc(C(=O)N(C)CCCN(C)C)cn2c1N(C)Cc1cc2ccccc2s1 was read as AMA1-RON2 inh -5%.
CCOc1ccc(NC(=O)Cc2ccccc2)cc1 was read as Lassa entry inh -1%, CHX counter 93*, Shiga inhibitor 104*, AMA1-RON2 inh 0%[11.6 µM] and MARV entry inh inconclusive.
`COCCn1c(SCC(=O)Nc2ccc(NC(C)=O)cc2)nc2ccccc2c1=O` gave Lassa entry inh -2%, CHX counter -2, Shiga inhibitor -4, AMA1-RON2 inh -7% and MARV entry inh 1%.
CCc1ccc(C(=O)Nc2ccc3nc(C)ccc3c2)cc1 was read as Lassa entry inh inconclusive, CHX counter 31*, Shiga inhibitor 48, AMA1-RON2 inh 5% and MARV entry inh inconclusive.
`O=C(c1cc(C2CCCCN2S(=O)(=O)Cc2ccccc2)on1)N1CCOCC1` (centres undefined) gave AMA1-RON2 inh -11%.
For COC(=O)/C=C/c1ccc(-n2cncn2)cc1 the results were Lassa entry inh 27%[46.1 µM], CHX counter 23*, Shiga inhibitor 32, AMA1-RON2 inh -29% and MARV entry inh 12%[46.1 µM].
CCN(CC)c1ccc(/C=N/N(c2ccccc2)c2ccccc2)c(O)c1 was read as Lassa entry inh inconclusive, CHX counter -1, Shiga inhibitor -5, AMA1-RON2 inh -27% and MARV entry inh inconclusive.
`c1ccc(-c2nc3n(c2-c2ccc4c(c2)OCO4)CCC3)nc1` gave Lassa entry inh 10µM*.
`Cc1onc(-c2ccccc2)c1C(=O)NNC(=S)NC(=O)c1ccc2c(c1)OCO2` gave Lassa entry inh inconclusive, CHX counter 46*, Shiga inhibitor 90*, AMA1-RON2 inh 44% and MARV entry inh -21%[46.1 µM].
COc1cc(CN2CCN(CC3CC3)CC2CCO)cc(OC)c1 (centres undefined) was read as Lassa entry inh inconclusive, CHX counter -1, Shiga inhibitor 8, AMA1-RON2 inh 6% and MARV entry inh 8%.
Screening Clc1ccc(C2=NNC(=NCc3ccc4c(c3)OCO4)SC2)cc1 returned Lassa entry inh inconclusive, CHX counter 1, Shiga inhibitor 27, AMA1-RON2 inh 14% and MARV entry inh 13µM*.
`COc1cc(/C=N/NC(=O)c2ccc(O)cc2)ccc1OCC(=O)N1CC(C)OC(C)C1` (centres undefined) gave Lassa entry inh 3%, CHX counter 14*, Shiga inhibitor 37*, AMA1-RON2 inh -14% and MARV entry inh 0%[46.1 µM].
`Cc1cc(C)nc(SCC(=O)c2ccc(F)cc2F)n1` gave CHX counter 20* and AMA1-RON2 inh 0%.
Screening CCCCc1c(C)c2cc(C)ccc2[nH]c1=O returned Lassa entry inh 6%, CHX counter -3, Shiga inhibitor 18, AMA1-RON2 inh 10% and MARV entry inh 9%.
`Cc1cc(-c2ccccc2)nc(N2CCC(C(=O)NCc3ccccc3Cl)CC2)n1` gave CHX counter 27* and Shiga inhibitor 54*.
`CCOc1ccc(NC(=O)CSc2ccccc2N)cc1` gave CHX counter 39*, Shiga inhibitor 118*, AMA1-RON2 inh -6% and MARV entry inh 3.5µM*.
`Cc1ccc(S(=O)(=O)NCCc2csc3nc(-c4ccccc4C)nn23)cc1` gave Lassa entry inh -1%[46.1 µM].
Nc1c(C(=O)O)cnc2c(-c3ccc(Cl)cc3)cnn12 was read as Lassa entry inh inconclusive, CHX counter 27*, Shiga inhibitor 91, AMA1-RON2 inh 14% and MARV entry inh inconclusive.
For CCCOc1ccc(C2=NC(c3ccc(F)cc3)=Nc3ccc(OC)cc3N2)cc1 the results were Lassa entry inh -19%[46.1 µM] and MARV entry inh 1%[46.1 µM].
`COc1cc(CNc2nc3c(C)cc(C)cc3s2)ccc1O` gave Lassa entry inh inconclusive, CHX counter 25*, Shiga inhibitor 48*, AMA1-RON2 inh -27% and MARV entry inh inconclusive.
Screening NC(=O)c1ccccc1OCC(=O)Nc1ccc2c(c1)OCCO2 returned Lassa entry inh -30%[46.1 µM], AMA1-RON2 inh -13% and MARV entry inh inconclusive.
